Screening data: PubChem, National Center for Advancing Translational Sciences (NCATS)
HTT aggregate = mutant huntingtin aggregation inhibition | hit rate 1.1% among 220,000 | PC12 HttQ103-GFP aggregates, Acumen cytometry, 40 h | AID 1688 | Potency, µM (highest dose often 46.1 µM), usual class: inhibitors; also: nearly all actives have a fitted effect of over 60% in size
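Steps: seed 1500 PC12 HTTQ103-GFP cells/well; add tebufenozide, 100 nM final; add compound titration; add ATPLite reagent; quantify GFP aggregates by laser scanning cytometry.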
ALDH1A1 inh = ALDH1A1 (human) enzyme inhibition; Potency, µM (titrated, usually from 75.3 µM), most hits filed as inhibitors; AID 1030; Purified ALDH1A1, NADH fluorescence, propionaldehyde substrate; P00352; hit rate 7.3% among 220,000; active = well fitted inhibition curve with a large enough effect, not every such curve was filed as active; inconclusive = small, poorly fitted or top-dose-only effect, or another doubt; inactive = no such curve, though single readings can be large or run the other way
Target sequence (P00352 whole entry, looked up): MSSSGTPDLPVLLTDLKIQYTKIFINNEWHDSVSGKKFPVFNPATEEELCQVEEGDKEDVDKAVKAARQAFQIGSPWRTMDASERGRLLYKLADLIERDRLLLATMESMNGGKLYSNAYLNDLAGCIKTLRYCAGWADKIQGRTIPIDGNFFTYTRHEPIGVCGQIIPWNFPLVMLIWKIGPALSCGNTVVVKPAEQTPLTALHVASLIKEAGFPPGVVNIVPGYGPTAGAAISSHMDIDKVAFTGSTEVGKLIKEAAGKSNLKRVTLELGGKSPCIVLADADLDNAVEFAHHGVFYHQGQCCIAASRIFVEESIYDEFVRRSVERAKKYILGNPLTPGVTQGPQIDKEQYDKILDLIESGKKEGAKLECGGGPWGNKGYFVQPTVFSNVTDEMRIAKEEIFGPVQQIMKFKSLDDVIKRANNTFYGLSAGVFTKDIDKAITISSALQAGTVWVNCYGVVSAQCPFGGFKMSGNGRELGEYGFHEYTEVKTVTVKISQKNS
HPGD block = blocks human HPGD enzyme activity; P15428; purified HPGD, NADH fluorescence kinetic, PGE2 substrate; Potency, µM, actives largely listed as inhibitors; hit rate 4.3% among 150,000; AID 894; active = well fitted inhibition curve with a large enough effect, not every such curve was filed as active; inconclusive = small, poorly fitted or top-dose-only effect, or another doubt; inactive = no such curve, though single readings can be large or run the other way
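NADH formation kinetics: reaction with 30 uM PGE2 and 1 mM NAD+ (final), 20 nM enzyme, Tris-HCl pH 8 with Tween 20, after 15 min compound preincubation at room temperature. Fluorescence change, last versus first of five reads.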
HTT cytoprotect = Huntington cell model cytoprotection by ATP luminescence; PC12 HTT-Q103 induced, cytoprotection, ATP luminescence, 40 h; Potency, µM (titrated, usually from 56.4 µM), actives largely listed as activators; hit rate 0.14% among 230,000; also: nearly all actives have a fitted effect of over 45% in size
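PC12 cells with ecdysone-inducible HTT exon 1 Q103-GFP, induced with 100 nM tebufenozide and co-treated with library compounds in a dose series (1536-well, 1500 cells/well). Cytoprotection read as ATP content by ATPlite luminescence.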
LMNA splice mod = modulators of lamin A splicing; Potency, µM (doses to about 46.1 µM), actives largely listed as inhibitors; HeLa LMNA splicing GFP/RFP minigene ratio, 48 h; hit rate 0.01% among 200,000; active = well fitted inhibition curve with a large enough effect in the signal ratio, with a control signal flat, not every such curve was filed as active; inconclusive = small, poorly fitted or top-dose-only effect, or effect the other way, or a change in a side signal; the % refers to the signal ratio
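S3 HeLa stable clones carrying a lamin A-EGFP splicing minigene plus DsRed2 were seeded at 600 cells/well in Opti-MEM with 2% FBS, pin-dosed and incubated 48 h at 37°C. Acumen cytometry (488 nm) gave the GFP/RFP total-intensity ratio.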
Hits are given with their value; i = inactive; ? = inconclusive; nt = no result given; [ ] = remark or other dose. Shown are actives, neighbours in structure and some others; about 8.8% of the full set was active somewhere. Unless noted, calls follow the shape of the dose curve; as a rule, active = well fitted curve in the direction sought with a large enough effect; inconclusive = small, poorly fitted or top-dose-only effect, or another doubt; inactive = no such curve, though single readings can be large; an effect the other way counts as inactive or inconclusive.

SMILES	HTT aggregate	ALDH1A1 inh	HPGD block	HTT cytoprotect	LMNA splice mod
CCN(Cc1ccccc1)S(=O)(=O)c1ccc(C(=O)Nc2nnc(-c3ccccc3OC)o2)cc1	22.4µM	?	i	i[10 µM]	?
CCOC(=O)c1ccc(NC(=O)CC2C(=O)OCCN2CC)cc1 (configuration not stated)	i	1.4µM	nt	nt	i
CCOCCCNC(=O)/C(C#N)=C/c1cc(C)c(O)c(C)c1	i	10µM	nt	i	?
O=[N+]([O-])c1cccc(-c2ccc(/C=N/NC(=S)Nc3cccc(F)c3)o2)c1	i[9.22 µM]	nt	nt	i[10 µM]	nt
Fc1ccc(-c2n[nH]c(=S)n2/N=C/c2c[nH]c3ccccc23)cc1	i	?	2.8µM	i[10 µM]	i
COCCn1c(SCC(=O)c2ccccc2)nc2ccccc2c1=O	i[9.22 µM]	18µM	nt	i[10 µM]	i
S=C(N/N=C/c1ccccc1Cl)Nc1cccc(Cl)c1Cl	i[9.22 µM]	nt	nt	i[10 µM]	nt
O=C(CSc1ncnc2ccccc12)NCc1ccco1	i	i	15.8µM	i[10 µM]	i
Cc1ccc(C2SCCN2C(=O)c2ccc([N+](=O)[O-])cc2)cc1 (configuration not stated)	i	?	i	nt	i
O=[N+]([O-])c1ccccc1S(=O)(=O)N1CCN(Cc2cc3c(cc2O)OCO3)CC1	i	1.89µM	nt	i	i
CC(=O)OCC(=O)NCC(=O)c1c[nH]c2ccccc12	i	i	16µM	nt	i
Cc1cc(Cl)ccc1NC(=O)c1cc(S(=O)(=O)N2CCOCC2)cn1C	nt	nt	nt	nt	i
CC1=NN=C(c2ccccc2)C(c2c[nH]c3ccccc23)N1O (configuration not stated)	i	i	i	nt	i
O=C(CN1CC(c2ccccc2)CC1=O)N/N=C/c1cc(Br)ccc1O (configuration not stated)	?	25µM	?	i[10 µM]	?
CN1CCN(c2ncc3nc(-c4cn(C)c5ccccc45)c(=O)n(CCC#N)c3n2)CC1	nt	?	nt	?	i
O=[N+]([O-])c1cc([N+](=O)[O-])c(N2CCCCCC2)cc1NCCO	i	2.2µM	i	i	i
C=CC[C@@H]1C=C[C@@H](O/N=C\C[C@@H]2C=C[C@H](OC(C)=O)[C@H](COC(C)=O)O2)[C@@H](CO)O1	nt	i[13.5 µM]	nt	i[10 µM]	nt
CCCCNc1c([N+](=O)[O-])c(=O)n(C)c2ccccc12	i[9.22 µM]	i	nt	i[10 µM]	i
CCOc1ccc(Nc2nc3cc(S(=O)(=O)N(CC)CC)ccc3o2)cc1	i	3.2µM	3.5µM	i	?
CCOC(=O)Cn1c2[n+](c3ccccc31)CC(O)CS2 (configuration not stated)	i	i	i	i	i
CCC(C)(C)NC(=O)CN(C(=O)c1csnn1)c1ccccc1-c1ccccc1	i[9.22 µM]	i	nt	i[10 µM]	nt
OCCC1CN(Cc2cc3c(cc2Cl)OCO3)CCN1C1CCCC1 (configuration not stated)	i[9.22 µM]	i	nt	i[10 µM]	?
O=C(CCCSc1nc2ccccc2s1)Nc1nccs1	i	16µM	25µM	i[10 µM]	i
O=C(CSc1nnc(-c2ccccc2Br)o1)N1CCc2ccccc2C1	i[9.22 µM]	?	25µM	i[10 µM]	i
Cc1ccc(C(=O)Nc2ccnc(-c3cccnc3)n2)cc1	i	i	nt	i[10 µM]	?
SMILES	HTT aggregate	ALDH1A1 inh	HPGD block	HTT cytoprotect	LMNA splice mod
COc1ccc(NC(=O)CSC2=Nc3ccccc3C3=NC(CCC(=O)NCc4ccco4)C(=O)N23)cc1 (configuration not stated)	nt	nt	nt	nt	i
COC(=O)c1cc(CSc2nnc(NC3CCCCC3)s2)oc1C	28µM	?	i	i	?
Cc1nn2c(=O)cc(COC(=O)c3ccc(NC(=O)c4cccc(Br)c4)cc3)nc2s1	nt	nt	nt	nt	i
CN(C)S(=O)(=O)c1ccc(Nc2nc(C3CC3)nc3c2nnn3Cc2ccccc2Cl)cc1	i	?	?	i[10 µM]	?
CCOC(=O)N1CCN(C(=O)C2CCC(CNS(=O)(=O)c3ccccc3)CC2)CC1 (configuration not stated)	i	?	i	i	i
O=C(Cn1cnc2c(nnn2Cc2ccc(Cl)cc2)c1=O)OCc1ccccc1	i	12.6µM	12.6µM	i[10 µM]	i
S=c1[nH]nc(-c2ccccn2)n1/N=C/c1c(Cl)cccc1Cl	i[9.22 µM]	18µM	nt	i[10 µM]	nt
COc1cc([N+](=O)[O-])ccc1NC(=O)C[n+]1cccc(C(C)=O)c1	i	?	nt	nt	nt
COc1ccc(-c2cc(OC)c3c(C)oc(C)c3c(=O)c2)cc1OC	?	11µM	28µM	i	?
O=C(NCc1ccco1)c1scc2c1OCCO2	i	22µM	i	i	i
Cc1ccc(CNC(=O)CN2Cc3ccccc3C2=O)cc1	nt	nt	nt	nt	i
Cc1cc(=O)n2c(C(=O)Nc3ccc(C)c(C)c3)c(C(=O)Nc3ccccc3)sc2n1	i	?	nt	i	?
Cc1ccsc1/C=C/C1=Cc2c(sc(NC(=O)CSc3n[nH]c(N)n3)c2C#N)C(C)(C)C1	i[9.22 µM]	?	?	i	i
O=C(O)c1cccc(N2C(=O)c3cccc(Oc4ccc(Cl)cc4)c3C2=O)c1	i	i	25µM	i[10 µM]	i
CCN(Cc1cnn(C)c1)C(=O)CC1C(=O)NCCN1Cc1cccc(OC)c1OC (configuration not stated)	i[9.22 µM]	i	nt	i[10 µM]	i
COc1cc(NC(=S)NCc2cccs2)cc(OC)c1	i	i	18µM	?	i
Cn1ncc(C(N)=O)c1NC(=S)NC(=O)c1ccc(Br)o1	i	7.94µM	nt	i	i
CCc1cccc(Nc2c3c(nc4ncnn24)CCC3)c1	i[9.22 µM]	i	nt	i[10 µM]	?
CN1CCN(C(=S)NC(CC(=O)c2ccccc2)c2ccccc2)CC1 (configuration not stated)	i[9.22 µM]	i	nt	i[10 µM]	nt
CCCCC1=NN2CCS(=O)(=O)N=C2S1	i	i	nt	i	i
